Inconclusive results are not listed. Where a call stands in place of a potency, no number is given. Calls of active or inactive are those of the source. Calls come from the whole dose curve; as a rule, active = well fitted curve in the direction sought with a large enough effect; inconclusive = small, poorly fitted or top-dose-only effect, or another doubt; inactive = no such curve, though single readings can be large; an effect the other way counts as inactive or inconclusive.
Experiments:
[1] = Quantitative High-Throughput drug screen in 47 multiple myeloma cell lines against the NCATS MIPE library collection: KHM11_PLB cell viability assay (AID 1918962); note: nearly all actives have a fitted effect of over 35% in size
Outline: (§1)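 Relative luminescence from CellTiter-Glo served as the viability signal, referenced to DMSO-treated (100%) and cell-free medium (0%) controls. Treatment lasted 48 hours at 37C with 500 cells per well.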

[2] = Quantitative High-Throughput drug screen in 47 multiple myeloma cell lines against the NCATS MIPE library collection: JIM3_ECACC cell viability assay (AID 1918963; note: nearly all actives have a fitted effect of over 35% in size)
Outline: as §1

[3] = Quantitative High-Throughput drug screen in 47 multiple myeloma cell lines against the NCATS MIPE library collection: JIM1_ECACC cell viability assay (AID 1918964)
Outline: (§2)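 We plated 500 myeloma cells per well, pinned in MIPE 4.0 compounds, and incubated for 48 hours at 37C. ATP was then quantified with CellTiter-Glo, with DMSO and media-only wells defining 100% and 0%.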

[4] = Quantitative High-Throughput drug screen in 47 multiple myeloma cell lines against the NCATS MIPE library collection: H1112_PLB cell viability assay (AID 1918967; note: nearly all actives have a fitted effect of over 30% in size)
Outline: as §2

[5] = Quantitative High-Throughput drug screen in 47 multiple myeloma cell lines against the NCATS MIPE library collection: Karpas25_ECACC cell viability assay (AID 1918968; note: nearly all actives have a fitted effect of over 35% in size)
Outline: as §2

[6] = Quantitative High-Throughput drug screen in 47 multiple myeloma cell lines against the NCATS MIPE library collection: KMS27_JCRB cell viability assay (AID 1918970); note: nearly all actives have a fitted effect of over 30% in size
Outline: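 CellTiter-Glo luminescence after 48 h drug exposure at 37 °C; 500 cells/well, 1536-well format, pin-tool compound addition; DMSO = 100%, media-only = 0% viability.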

[7] = Quantitative High-Throughput drug screen in 47 multiple myeloma cell lines against the NCATS MIPE library collection: KMS12PE_JCRB cell viability assay (AID 1918972); note: nearly all actives have a fitted effect of over 30% in size
Outline: as §1

[8] = Quantitative High-Throughput drug screen in 47 multiple myeloma cell lines against the NCATS MIPE library collection: KMS21BM_JCRB cell viability assay (AID 1918974); conditions: ATP luminescence, 48 h; viability: at 45.8 µM (top of the series)
Outline: as §2

[9] = Quantitative High-Throughput drug screen in 47 multiple myeloma cell lines against the NCATS MIPE library collection: MOLP8_DSMZ cell viability assay (AID 1918977); note: nearly all actives have a fitted effect of over 45% in size
Outline: (§3)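 Readout: median RLU from CellTiter-Glo after 5 min at room temperature. Preceding step was 48 h drug treatment of 500 cells/well at 37 °C, 5% CO2, with DMSO-only and media-only control wells.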

[10] = Quantitative High-Throughput drug screen in 47 multiple myeloma cell lines against the NCATS MIPE library collection: NCIH929_DSMZ cell viability assay (AID 1918978); note: nearly all actives have a fitted effect of over 35% in size
Outline: as §3

[11] = Quantitative High-Throughput drug screen in 47 multiple myeloma cell lines against the NCATS MIPE library collection: OCIMY1_PLB cell viability assay (AID 1918979); note: nearly all actives have a fitted effect of over 35% in size
Outline: as §3

[12] = Quantitative High-Throughput drug screen in 47 multiple myeloma cell lines against the NCATS MIPE library collection: MM1S_ATCC cell viability assay (AID 1918980); note: nearly all actives have a fitted effect of over 45% in size
Outline: as §3

[13] = Quantitative High-Throughput drug screen in 47 multiple myeloma cell lines against the NCATS MIPE library collection: LP1_DSMZ cell viability assay (AID 1918982); note: nearly all actives have a fitted effect of over 35% in size
Outline: as §3

[14] = Quantitative High-Throughput drug screen in 47 multiple myeloma cell lines against the NCATS MIPE library collection: INA6_PLB cell viability assay (AID 1918965; note: nearly all actives have a fitted effect of over 55% in size)
Outline: as §1

[15] = Quantitative High-Throughput drug screen in 47 multiple myeloma cell lines against the NCATS MIPE library collection: KMS20_JCRB cell viability assay (AID 1918973); note: nearly all actives have a fitted effect of over 45% in size
Outline: as §2

[16] = Quantitative High-Throughput drug screen in 47 multiple myeloma cell lines against the NCATS MIPE library collection: MMM1_PLB cell viability assay (AID 1918976); note: nearly all actives have a fitted effect of over 35% in size
Outline: as §3

[17] = Quantitative High-Throughput drug screen in 47 multiple myeloma cell lines against the NCATS MIPE library collection: MM1R_ATCC cell viability assay (AID 1918981); note: nearly all actives have a fitted effect of over 35% in size
Outline: as §3

[18] = Quantitative High-Throughput drug screen in 47 multiple myeloma cell lines against the NCATS MIPE library collection: JJN3_DSMZ cell viability assay (AID 1918966; note: nearly all actives have a fitted effect of over 50% in size)
Outline: as §2

[19] = Quantitative High-Throughput drug screen in 47 multiple myeloma cell lines against the NCATS MIPE library collection: KMS12BM_JCRB cell viability assay (AID 1918971); note: nearly all actives have a fitted effect of over 35% in size
Outline: (§4)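 Inhibition of cell viability is measured here. Each line was plated at 500 cells per well, treated with MIPE 4.0 drugs, kept 48 hours at 37C, then assayed for ATP content by CellTiter-Glo luminescence.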

[20] = Quantitative High-Throughput drug screen in 47 multiple myeloma cell lines against the NCATS MIPE library collection: KMS26_JCRB cell viability assay (AID 1918975); note: nearly all actives have a fitted effect of over 45% in size
Outline: as §4
Potency is the fitted concentration of half-maximal effect.

O=c1cc(O)c(Cl)c[nH]1
Potency [1]: inactive
Potency [2]: inactive
Potency [3]: 6.62 µM (active)
Potency [4]: inactive
Potency [5]: inactive
Potency [6]: 1.66 µM (active)
Potency [7]: 6.62 µM (active)
Potency [8]: 0.743 µM (active)
Potency [9]: inactive
Potency [10]: inactive
Potency [11]: inactive
Potency [12]: 3.72 µM (active)
Potency [13]: inactive

CCn1cc(C(=O)O)c(=O)c2cc(F)c(N3CCNCC3)cc21
Potency [1]: inactive
Potency [2]: inactive
Potency [3]: inactive
Potency [14]: inactive
Potency [4]: inactive
Potency [5]: inactive
Potency [6]: inactive
Potency [15]: inactive
Potency [16]: inactive
Potency [10]: inactive
Potency [11]: inactive

O=C(O)c1cccnc1
Potency [1]: 18.7 µM (active)
Potency [2]: inactive
Potency [14]: inactive
Potency [7]: inactive
Potency [15]: inactive
Potency [9]: inactive
Potency [10]: inactive
Potency [11]: inactive
Potency [12]: inactive
Potency [17]: inactive
Potency [13]: inactive

CC(=O)Oc1ccccc1C(=O)Nc1ncc([N+](=O)[O-])s1
Potency [2]: 17.1 µM (active)
Potency [3]: 27 µM (active)
Potency [14]: 17.1 µM (active)
Potency [18]: 30.3 µM (active)
Potency [4]: 21.5 µM (active)
Potency [5]: 8.55 µM (active)
Potency [6]: 12.1 µM (active)
Potency [19]: 24.1 µM (active)
Potency [7]: 24.1 µM (active)
Potency [15]: 8.55 µM (active)
Potency [8]: 17.1 µM (active)
Potency [20]: 15.2 µM (active)
Potency [9]: 34 µM (active)
Potency [10]: 19.1 µM (active)
Potency [11]: 42.9 µM (active)
Potency [12]: 21.5 µM (active)
Potency [17]: 19.1 µM (active)
Potency [13]: 21.5 µM (active)

CN(CCOc1ccc(CC2SC(=O)NC2=O)cc1)c1ccccn1 (centres undefined)
Potency [1]: inactive
Potency [2]: inactive
Potency [14]: inactive
Potency [4]: inactive
Potency [5]: inactive
Potency [6]: inactive
Potency [15]: inactive
Potency [9]: inactive
Potency [10]: inactive
Potency [11]: inactive
Potency [12]: 16.6 µM (active)
Potency [13]: inactive

CCN[C@H]1C[C@H](C)S(=O)(=O)c2sc(S(N)(=O)=O)cc21
Potency [2]: inactive
Potency [3]: inactive
Potency [14]: inactive
Potency [4]: inactive
Potency [5]: inactive
Potency [6]: inactive
Potency [19]: inactive
Potency [15]: inactive
Potency [20]: inactive
Potency [9]: inactive
Potency [10]: inactive
Potency [11]: inactive
Potency [17]: inactive
Potency [13]: inactive

CCOC(=O)[C@H](CCc1ccccc1)N[C@H]1CS[C@H](c2cccs2)CN(CC(=O)O)C1=O
Potency [2]: inactive
Potency [3]: 1.32 µM (active)
Potency [14]: 2.96 µM (active)
Potency [18]: 16.6 µM (active)
Potency [4]: 13.2 µM (active)
Potency [6]: 0.296 µM (active)
Potency [19]: 23.5 µM (active)
Potency [7]: 1.66 µM (active)
Potency [15]: 1.66 µM (active)
Potency [8]: 0.132 µM (active)
Potency [20]: 18.7 µM (active)
Potency [9]: 20.9 µM (active)
Potency [10]: 5.9 µM (active)
Potency [11]: inactive
Potency [12]: 0.418 µM (active)

CC1=NN(c2ccccc2)C(=O)C1
Potency [2]: inactive
Potency [3]: inactive
Potency [14]: 13.2 µM (active)
Potency [6]: inactive
Potency [7]: inactive
Potency [20]: inactive
Potency [9]: inactive
Potency [11]: inactive
Potency [12]: inactive
Potency [17]: inactive

NC(=O)c1ccc2[nH]ccc2c1
Potency [2]: inactive
Potency [3]: inactive
Potency [14]: inactive
Potency [4]: inactive
Potency [19]: inactive
Potency [7]: inactive
Potency [20]: inactive
Potency [10]: inactive
Potency [11]: inactive
Potency [13]: inactive

Nc1[nH]c(=O)ncc1F
Potency [2]: inactive
Potency [3]: inactive
Potency [18]: inactive
Potency [4]: inactive
Potency [5]: inactive
Potency [6]: inactive
Potency [19]: inactive
Potency [15]: inactive
Potency [9]: inactive
Potency [10]: inactive
Potency [11]: inactive
Potency [17]: inactive
Potency [13]: inactive

O=C(O)c1cn(C2CC2)c2cc(N3CCNCC3)c(F)cc2c1=O
Potency [2]: inactive
Potency [3]: inactive
Potency [18]: inactive
Potency [7]: inactive
Potency [15]: inactive
Potency [9]: inactive
Potency [10]: inactive
Potency [11]: inactive
Potency [17]: inactive

O=C(O)c1ccc(-n2nc(-c3ccccc3O)nc2-c2ccccc2O)cc1
Potency [2]: 18.7 µM (active)
Potency [3]: 18.7 µM (active)
Potency [14]: 18.7 µM (active)
Potency [5]: 16.6 µM (active)
Potency [6]: 18.7 µM (active)
Potency [19]: 20.9 µM (active)
Potency [8]: 20.9 µM (active)

C[C@@H]1CN(c2c(F)c(N)c3c(=O)c(C(=O)O)cn(C4CC4)c3c2F)C[C@H](C)N1
Potency [2]: inactive
Potency [3]: inactive
Potency [14]: inactive
Potency [4]: inactive
Potency [19]: inactive
Potency [7]: inactive
Potency [9]: inactive
Potency [10]: inactive
Potency [12]: inactive
Potency [13]: inactive

Cc1oc(=O)oc1CN1CCN(c2cc3c(cc2F)c(=O)c(C(=O)O)c2n3C(C)S2)CC1 (centres undefined)
Potency [2]: inactive
Potency [3]: inactive
Potency [18]: 14.8 µM (active)
Potency [4]: inactive
Potency [5]: inactive
Potency [6]: inactive
Potency [19]: 13.2 µM (active)
Potency [7]: inactive
Potency [10]: inactive
Potency [11]: inactive

CN(C)CCc1c[nH]c2ccc(C[C@H]3COC(=O)N3)cc12
Potency [2]: inactive
Potency [3]: inactive
Potency [14]: 13.2 µM (active)
Potency [4]: inactive
Potency [6]: inactive
Potency [19]: inactive
Potency [7]: inactive
Potency [20]: inactive
Potency [10]: inactive
Potency [11]: inactive
Potency [13]: inactive

CCOC(=O)[C@H](CCc1ccccc1)N[C@H]1CCc2ccccc2N(CC(=O)O)C1=O
Potency [2]: 20.9 µM (active)
Potency [3]: 9.35 µM (active)
Potency [14]: 14.8 µM (active)
Potency [18]: 23.5 µM (active)
Potency [4]: 23.5 µM (active)
Potency [6]: 9.35 µM (active)
Potency [19]: 29.6 µM (active)
Potency [15]: 5.9 µM (active)
Potency [8]: 9.35 µM (active)
Potency [16]: 18.7 µM (active)
Potency [9]: 18.7 µM (active)
Potency [10]: 26.4 µM (active)
Potency [11]: 23.5 µM (active)
Potency [12]: 8.33 µM (active)
Potency [13]: 20.9 µM (active)

— PubChem BioAssay (NCATS)
